# Compounds without any hit were thinned out: in the full panel of roughly 79,000, 15% have a hit. Values without a mark were called inactive. Active and inactive are the calls of the source. Rule as the data show it: active = growth inhibition above about 70%; inactive = the rest.
# Assays:
# [1] = NCI Yeast Anticancer Drug Screen. Data for the rad52 strain (AID 147);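 also: 0% = growth of vehicle-treated control cultures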; settings: S. cerevisiae rad52 mutant growth inhibition, stronger effect = higher value
# Summary of the method: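 DNA repair-defective yeast; compound exposure; growth scored against vehicle controls.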
# [2] = NCI Yeast Anticancer Drug Screen. Data for the wt1 strain (AID 149);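 also: 0% = growth of vehicle-treated wt1 cultures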; settings: S. cerevisiae wt1 strain (SPY 50644) growth inhibition, stronger effect = higher value
# Summary of the method: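 Using yeast strain wt1, compound-induced growth inhibition was determined against vehicle-treated cultures.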
# [3] = NCI Yeast Anticancer Drug Screen. Data for the rad50EPP+ strain (AID 151);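 also: 0% = growth of vehicle-treated control cultures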; settings: S. cerevisiae rad50 mutant strain, stronger effect = higher value
# Summary of the method: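 rad50EPP+ yeast treated with test compounds. Readout: growth vs vehicle control.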
# [4] = NCI Yeast Anticancer Drug Screen. Data for the rad50 strain (AID 155);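 also: 0% = growth of vehicle-only cultures of the same strain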; settings: S. cerevisiae rad50 strain growth inhibition, stronger effect = higher value
# Summary of the method: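 Relative growth inhibition (compound vs vehicle) was measured in yeast with a defined repair-gene alteration.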
# [5] = NCI Yeast Anticancer Drug Screen. Data for the mec2-1 strain (AID 157); settings: S. cerevisiae mec2-1 strain, stronger effect = higher value
# Summary of the method: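 Growth inhibition is read against vehicle-treated controls after compound exposure of the mec2-1 yeast strain, which is defective in DNA damage repair or cell cycle control.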
# [6] = NCI Yeast Anticancer Drug Screen. Data for the rad14 strain (AID 159);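 also: 0% = growth of vehicle-treated control cultures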; settings: S. cerevisiae rad14 strain growth inhibition, stronger effect = higher value
# Summary of the method: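 Screen for anticancer potential: a yeast strain altered in DNA damage repair is grown with compound, and reduced growth is quantified against vehicle controls.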
# [7] = NCI Yeast Anticancer Drug Screen. Data for the sgs1 mgt1 strain (AID 161);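 also: 0% = growth of cultures given vehicle only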; settings: S. cerevisiae sgs1 mgt1 strain, stronger effect = higher value
# Summary of the method: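 Yeast cells carrying a defined DNA-repair defect were exposed to test compounds. Growth inhibition was measured relative to vehicle-treated controls.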
# [8] = NCI Yeast Anticancer Drug Screen. Data for the CLN2oe strain (AID 163);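 also: 0% = growth of vehicle-only control cultures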; settings: S. cerevisiae CLN2oe strain, stronger effect = higher value
# Summary of the method: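 Compound-treated yeast; growth vs vehicle ctrl = % inhibition. Genetically altered strain (cell-cycle control).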
# [9] = NCI Yeast Anticancer Drug Screen. Data for the cln2 rad14 strain (AID 165);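 also: 0% = growth equal to vehicle treated cultures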; settings: S. cerevisiae cln2 rad14 strain, stronger effect = higher value
# Summary of the method: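 Growth inhibition, relative to vehicle-treated controls, is the read-out. The test organism is a yeast strain with defined genetic alterations, cln2 rad14.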
# [10] = NCI Yeast Anticancer Drug Screen. Data for the bub3 strain (AID 167); settings: S. cerevisiae bub3 mutant strain, stronger effect = higher value
# Summary of the method: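 Screening used yeast with an engineered genetic alteration affecting cell cycle control. Compound-exposed cultures were compared with vehicle cultures, and reduced growth was taken as inhibition.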
# [11] = NCI Yeast Anticancer Drug Screen. Data for the wt2 strain (AID 169);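 also: 0% = growth of vehicle-treated yeast cultures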; settings: S. cerevisiae wt2 strain growth inhibition, stronger effect = higher value
# Summary of the method: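 Compound exposure of yeast; growth compared with vehicle controls; inhibition reported.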
# [12] = NCI Yeast Anticancer Drug Screen. Data for the mlh1 strain (AID 171);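 also: 0% = growth of vehicle-treated control cultures of the same strain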; settings: S. cerevisiae mlh1 strain growth inhibition, stronger effect = higher value
# Summary of the method: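 Compounds are applied to a genetically altered yeast strain, and its growth is compared with that of vehicle-treated cultures to give percent inhibition.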
# [13] = NCI Yeast Anticancer Drug Screen. Data for the sgs1 strain (AID 173);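 also: 0% = growth of vehicle-only control cultures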; settings: S. cerevisiae sgs1 mutant, stronger effect = higher value
# Summary of the method: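 Compounds applied to genetically altered yeast; growth compared with vehicle-treated cultures to give % inhibition.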
# [14] = NCI Yeast Anticancer Drug Screen. Data for the mlh1 rad18 strain (AID 175); settings: S. cerevisiae mlh1 rad18 strain growth inhibition, stronger effect = higher value
# Summary of the method: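 Cells of a genetically altered yeast strain, deficient in DNA damage repair, were treated with compound. Their growth was then compared with that of vehicle-treated cultures to give inhibition.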
# [15] = NCI Yeast Anticancer Drug Screen. Data for the rad18 strain (AID 177); settings: S. cerevisiae rad18 mutant growth inhibition, stronger effect = higher value
# Summary of the method: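 Compounds are applied to a repair-deficient yeast strain, and growth is compared with that of vehicle-treated cultures to give percent inhibition.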
# [16] = NCI Yeast Anticancer Drug Screen. Data for the mgt1 strain (AID 153); settings: S. cerevisiae mgt1 mutant growth inhibition, stronger effect = higher value
# Summary of the method: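 Growth inhibition relative to vehicle controls was scored for the mgt1 yeast strain after compound exposure.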
# [17] = at 5.0 µM (retest, dose inferred, filed as 0.5)
# [18] = at 50.0 µM (retest, dose inferred, filed as 5.0)
structure (smiles),measurement,setting,value
CNC(=O)OCC1C2=C(C(=O)C(C)=C(N)C2=O)N2CC3C(N3C)C12OC (stereo unspecified),growth inhibition,[1]; at 1.2 µM,8%
same,growth inhibition,[1]; at 3.7 µM,50%
same,growth inhibition,[1]; at 11.0 µM,52%
same,growth inhibition,[1]; at 33.0 µM,49%
same,growth inhibition,[1]; at 100.0 µM,72% (active)
same,growth inhibition,[2]; at 1.2 µM,-2%
same,growth inhibition,[2]; at 3.7 µM,4%
same,growth inhibition,[2]; at 11.0 µM,4%
same,growth inhibition,[2]; at 33.0 µM,2%
same,growth inhibition,[2]; at 100.0 µM,17%
same,growth inhibition,[3]; at 1.2 µM,0%
same,growth inhibition,[3]; at 3.7 µM,10%
same,growth inhibition,[3]; at 11.0 µM,22%
same,growth inhibition,[3]; at 33.0 µM,30%
same,growth inhibition,[3]; at 100.0 µM,41%
same,growth inhibition,[4]; at 1.2 µM,-12%
same,growth inhibition,[4]; at 3.7 µM,6%
same,growth inhibition,[4]; [17],37%
same,growth inhibition,[4]; at 11.0 µM,15%
same,growth inhibition,[4]; at 33.0 µM,22%
same,growth inhibition,[4]; [18],63%
same,growth inhibition,[4]; at 50.0 µM,51.6%
same,growth inhibition,[4]; at 100.0 µM,52%
same,growth inhibition,[5]; at 1.2 µM,-14%
same,growth inhibition,[5]; at 3.7 µM,2%
same,growth inhibition,[5]; [17],20%
same,growth inhibition,[5]; at 11.0 µM,-1%
same,growth inhibition,[5]; at 33.0 µM,16%
same,growth inhibition,[5]; [18],61%
same,growth inhibition,[5]; at 50.0 µM,55%
same,growth inhibition,[5]; at 100.0 µM,49%
same,growth inhibition,[6]; at 1.2 µM,-18%
same,growth inhibition,[6]; at 3.7 µM,-9%
same,growth inhibition,[6]; at 11.0 µM,0%
same,growth inhibition,[6]; at 33.0 µM,14%
same,growth inhibition,[6]; at 100.0 µM,46%
same,growth inhibition,[7]; [17],30%
same,growth inhibition,[7]; [18],64%
same,growth inhibition,[7]; at 50.0 µM,42.1%
same,growth inhibition,[8]; at 1.2 µM,20%
same,growth inhibition,[8]; at 3.7 µM,22%
same,growth inhibition,[8]; at 11.0 µM,17%
same,growth inhibition,[8]; at 33.0 µM,35%
same,growth inhibition,[8]; at 100.0 µM,37%
same,growth inhibition,[9]; [17],10%
same,growth inhibition,[9]; [18],44%
same,growth inhibition,[9]; at 50.0 µM,43.1%
same,growth inhibition,[10]; at 1.2 µM,1%
same,growth inhibition,[10]; at 3.7 µM,-4%
same,growth inhibition,[10]; [17],20%
same,growth inhibition,[10]; at 11.0 µM,-5%
same,growth inhibition,[10]; at 33.0 µM,9%
same,growth inhibition,[10]; [18],43%
same,growth inhibition,[10]; at 50.0 µM,29.4%
same,growth inhibition,[10]; at 100.0 µM,23%
same,growth inhibition,[11]; at 1.2 µM,-33%
same,growth inhibition,[11]; at 3.7 µM,-40%
same,growth inhibition,[11]; at 11.0 µM,-39%
same,growth inhibition,[11]; at 33.0 µM,-5%
same,growth inhibition,[11]; at 100.0 µM,21%
same,growth inhibition,[12]; at 1.2 µM,-17%
same,growth inhibition,[12]; at 3.7 µM,-4%
same,growth inhibition,[12]; at 11.0 µM,-6%
same,growth inhibition,[12]; at 33.0 µM,14%
same,growth inhibition,[12]; at 100.0 µM,39%
same,growth inhibition,[13]; at 1.2 µM,4%
same,growth inhibition,[13]; at 3.7 µM,8%
same,growth inhibition,[13]; at 11.0 µM,18%
same,growth inhibition,[13]; at 33.0 µM,29%
same,growth inhibition,[13]; at 100.0 µM,54%
same,growth inhibition,[14]; [17],63%
same,growth inhibition,[14]; [18],92% (active)
same,growth inhibition,[14]; at 50.0 µM,67.4%
same,growth inhibition,[15]; at 1.2 µM,12%
same,growth inhibition,[15]; at 3.7 µM,13%
same,growth inhibition,[15]; at 11.0 µM,39%
same,growth inhibition,[15]; at 33.0 µM,73% (active)
same,growth inhibition,[15]; at 100.0 µM,86% (active)
CSc1ccccc1[As](C)C,growth inhibition,[1]; at 1.2 µM,1%
same,growth inhibition,[1]; at 3.7 µM,16%
same,growth inhibition,[1]; at 11.0 µM,84% (active)
same,growth inhibition,[1]; at 33.0 µM,99% (active)
same,growth inhibition,[1]; at 100.0 µM,99% (active)
same,growth inhibition,[2]; at 1.2 µM,-1%
same,growth inhibition,[2]; at 3.7 µM,15%
same,growth inhibition,[2]; at 11.0 µM,88% (active)
same,growth inhibition,[2]; at 33.0 µM,99% (active)
same,growth inhibition,[2]; at 100.0 µM,99% (active)
same,growth inhibition,[3]; at 1.2 µM,1%
same,growth inhibition,[3]; at 3.7 µM,11%
same,growth inhibition,[3]; at 11.0 µM,74% (active)
same,growth inhibition,[3]; at 33.0 µM,98% (active)
same,growth inhibition,[3]; at 100.0 µM,99% (active)
same,growth inhibition,[16]; at 1.2 µM,-1%
same,growth inhibition,[16]; at 3.7 µM,16%
same,growth inhibition,[16]; at 11.0 µM,75% (active)
same,growth inhibition,[16]; at 33.0 µM,99% (active)
same,growth inhibition,[16]; at 100.0 µM,99% (active)
same,growth inhibition,[4]; at 1.2 µM,7%
same,growth inhibition,[4]; at 3.7 µM,-15%
same,growth inhibition,[4]; [17],96% (active)
same,growth inhibition,[4]; at 11.0 µM,86% (active)
same,growth inhibition,[4]; at 33.0 µM,98% (active)
same,growth inhibition,[4]; [18],99% (active)
same,growth inhibition,[4]; at 50.0 µM,99.3% (active)
same,growth inhibition,[4]; at 100.0 µM,99% (active)
same,growth inhibition,[5]; at 1.2 µM,2%
same,growth inhibition,[5]; at 3.7 µM,24%
same,growth inhibition,[5]; [17],90% (active)
same,growth inhibition,[5]; at 11.0 µM,92% (active)
same,growth inhibition,[5]; at 33.0 µM,99% (active)
same,growth inhibition,[5]; [18],99% (active)
same,growth inhibition,[5]; at 50.0 µM,99.5% (active)
same,growth inhibition,[5]; at 100.0 µM,99% (active)
same,growth inhibition,[7]; [17],97% (active)
same,growth inhibition,[7]; [18],99% (active)
same,growth inhibition,[7]; at 50.0 µM,99.5% (active)
same,growth inhibition,[8]; at 1.2 µM,-4%
same,growth inhibition,[8]; at 3.7 µM,-1%
same,growth inhibition,[8]; at 11.0 µM,32%
same,growth inhibition,[8]; at 33.0 µM,99% (active)
same,growth inhibition,[8]; at 100.0 µM,98% (active)
same,growth inhibition,[9]; [17],27%
same,growth inhibition,[9]; [18],98% (active)
same,growth inhibition,[9]; at 50.0 µM,98.1% (active)
same,growth inhibition,[10]; at 1.2 µM,-6%
same,growth inhibition,[10]; at 3.7 µM,13%
same,growth inhibition,[10]; [17],1%
same,growth inhibition,[10]; at 11.0 µM,77% (active)
same,growth inhibition,[10]; at 33.0 µM,99% (active)
same,growth inhibition,[10]; [18],50%
same,growth inhibition,[10]; at 50.0 µM,98.8% (active)
same,growth inhibition,[10]; at 100.0 µM,99% (active)
same,growth inhibition,[11]; at 1.2 µM,-1%
same,growth inhibition,[11]; at 3.7 µM,21%
same,growth inhibition,[11]; at 11.0 µM,85% (active)
same,growth inhibition,[11]; at 33.0 µM,99% (active)
same,growth inhibition,[11]; at 100.0 µM,99% (active)
same,growth inhibition,[12]; at 1.2 µM,1%
same,growth inhibition,[12]; at 3.7 µM,20%
same,growth inhibition,[12]; at 11.0 µM,90% (active)
same,growth inhibition,[12]; at 33.0 µM,99% (active)
same,growth inhibition,[12]; at 100.0 µM,100% (active)
same,growth inhibition,[13]; at 1.2 µM,4%
same,growth inhibition,[13]; at 3.7 µM,34%
same,growth inhibition,[13]; at 11.0 µM,95% (active)
same,growth inhibition,[13]; at 33.0 µM,99% (active)
same,growth inhibition,[13]; at 100.0 µM,99% (active)
same,growth inhibition,[14]; [17],97% (active)
same,growth inhibition,[14]; [18],99% (active)
same,growth inhibition,[14]; at 50.0 µM,99.5% (active)
same,growth inhibition,[15]; at 1.2 µM,8%
same,growth inhibition,[15]; at 3.7 µM,43%
same,growth inhibition,[15]; at 11.0 µM,92% (active)
same,growth inhibition,[15]; at 33.0 µM,99% (active)
same,growth inhibition,[15]; at 100.0 µM,99% (active)

# — PubChem BioAssay (NCI)
